# 3T3 cytotox = kills NIH 3T3 cells; NIH 3T3 viability, CellTiter-Glo ATP luminescence, 48-72 h; hit rate 4.3% among 94,000; Potency, µM (doses to about 96.7 µM), without a hit: at the top dose activity change, negative = cytotoxicity, most hits filed as inhibitors; also: nearly all actives have a fitted effect of over 55% in size
#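 Mouse fibroblast NIH 3T3 cells, 400 per well, received compound via pintool and were incubated for 48 or 72 hr prior to CellTiter-Glo ATP luminescence measurement.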
# NPR1 antag = antagonists of human natriuretic peptide receptor Npr1 | hit rate 1.6% among 76,000 | HEK293 hNpr1 GloSensor cGMP, ANP-stimulated luminescence | P16066 | Potency, µM (titrated, usually from 46.3 µM), for inactives: top-dose activity change, negative = inhibition, most hits filed as inhibitors | AID 1347048; calls by dose curve; also: nearly all actives have a fitted effect of over 60% in size
#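 Compound pre-incubated 30 min at room temperature on GloSensor-loaded HEK293 cells stably carrying hNpr1 and the pGS-40F cGMP biosensor. Stimulation uses hNppA at 0.1 nM final; luminescence is taken at baseline and 20 min post-agonist.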
# HEK cytotox = cytotoxic compounds in HEK 293 cells; Potency, µM (top dose mostly 115 µM), for the others: at the highest dose activity change, negative = cytotoxicity, usual class: inhibitors; HEK 293 viability, ATP luminescence (CellTiter-Glo), 48-72 h; hit rate 6.6% among 94,000; also: nearly all actives have a fitted effect of over 60% in size
#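 qHTS cytotoxicity; HEK 293, 250 cells/well; compound pinned; 48 or 72 hr, 37 degree Celsius, 5% CO2, 95% humidity; CellTiter-Glo, 10 min RT; luminescence (ATP).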
# Luciferase inh = Photinus pyralis luciferase inhibition; hit rate 2.5% among 76,000; Potency, µM (series often up to 115 µM), actives largely listed as inhibitors; P08659; purified P. pyralis luciferase, luminescence, biochemical; AID 1347043; also: nearly all actives have a fitted effect of over 65% in size
# Target sequence (P08659 whole entry, looked up): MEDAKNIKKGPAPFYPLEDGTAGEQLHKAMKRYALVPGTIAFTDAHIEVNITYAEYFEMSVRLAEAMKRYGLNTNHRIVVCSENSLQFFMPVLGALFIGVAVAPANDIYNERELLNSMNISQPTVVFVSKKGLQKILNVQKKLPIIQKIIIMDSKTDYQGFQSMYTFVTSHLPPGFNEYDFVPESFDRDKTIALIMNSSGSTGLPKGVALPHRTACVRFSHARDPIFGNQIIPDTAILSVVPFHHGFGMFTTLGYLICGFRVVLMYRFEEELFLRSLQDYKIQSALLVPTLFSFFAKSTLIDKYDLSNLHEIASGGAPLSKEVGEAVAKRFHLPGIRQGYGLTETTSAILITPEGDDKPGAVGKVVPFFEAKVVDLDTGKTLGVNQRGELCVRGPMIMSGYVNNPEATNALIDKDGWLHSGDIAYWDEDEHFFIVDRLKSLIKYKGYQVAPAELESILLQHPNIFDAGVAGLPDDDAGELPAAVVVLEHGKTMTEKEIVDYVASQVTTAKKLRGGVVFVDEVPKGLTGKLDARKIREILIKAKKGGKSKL
#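 Inhibitors were tested against purified firefly luciferase in a biochemical, low-substrate format (both substrates at 10uM) and luminescence measured with a CCD imager.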
# * hit, by the source's call; i = inactive; ? = inconclusive; . = no result shown; [ ] = remark or other dose. Compounds with a hit are over-represented: about 11% of the library has one in this group of screens. Unless noted, calls follow the shape of the dose curve; as a rule, active = well fitted curve in the direction sought with a large enough effect; inconclusive = small, poorly fitted or top-dose-only effect, or another doubt; inactive = no such curve, though single readings can be large; an effect the other way counts as inactive or inconclusive. % is scaled to controls: 0 for no effect and ±100 for the full control effect; potency is read from the fitted curve at half-maximal effect.
SMILES,3T3 cytotox,NPR1 antag,HEK cytotox,Luciferase inh
O=[S+]([O-])(NCC1CN(Cc2cccc(Cl)c2)CC12CN(c1ccccc1)C2)c1ccccc1 (centres undefined),?,-8%,?,i
C[C@@H]1C(=O)O[C@H]2[C@H]1CC[C@@]1(C)Cc3sc(NC(=O)CN(C)C)nc3[C@@H](C)[C@H]21,-15%[174 µM],16µM*,-9%[172 µM],3.2µM*
CCOC(=O)C1(Cc2ccccc2C(F)(F)F)CCN(C(C)Cc2cccc(C)n2)CC1 (centres undefined),28µM*,?,13µM*,i
Cc1ccc(C)c(N2CCN(C(=O)c3cc4n(n3)CC(c3ccc(Cl)cc3)OC4)CC2)c1 (centres undefined),?,-20%,45µM*,i
Cc1ccc(Nc2ccnc(N3CCCN(C(=O)Cc4cccc(Cl)c4)C3)n2)cc1,28µM*,.,13µM*,.
O=C(c1ccc(F)c(F)c1)N1CCC(c2n[nH]c(=O)n2-c2ccccc2)CC1,?,0%,-6%,i
COc1cccc(N2C(=O)NC(=NC3CCCCC3)C23CCN(Cc2ccsc2)CC3)c1,-16%,.,-11%,.
CCS(=O)(=O)Nc1ccc(C2(C(=O)Nc3cccc(F)c3C)CCCCC2)cc1,?,-8%,40µM*,i
COc1cccc(-c2ccc(C(=O)NCCNC(=O)c3ccc4c(c3)OCO4)cc2)c1,-27%,.,79µM*,.
COc1cccc(CN2C[C@@H](COCC3CC3)[C@H](c3ccncc3)C2)n1,-29%,-20%,?,i
CN(C)C(=O)C1=NOC2CN([S+](C)(=O)[O-])CC12 (centres undefined),i,.,i,.
CC(C)(O)c1cc(CC2(NCC3CCCCC3)COC2)no1,-12%[174 µM],12%[70.6 µM],1%[172 µM],i
O=C(Nc1cc(F)ccc1Cl)c1cc2n(n1)CC(c1ccc(Br)cc1)OC2 (centres undefined),-12%,-24%,?,?
CC(C)CCNC(=O)CCC1CCCN(S(=O)(=O)c2cccc(F)c2)C1 (centres undefined),?,.,45µM*,.
O=C(NC1CCCC1)C1CCCCN1Cc1ccc(-c2ccsc2)cc1 (centres undefined),?,.,25µM*,.
COc1cccc(CN2CCCC3(Cc4ccccc4CNC3=O)C2)n1 (centres undefined),?,.,-24%,.
Cc1ncsc1C(=O)N1CCC2(CC1)OC(=O)N(Cc1cccnc1)C2(C)c1ccccc1 (centres undefined),22µM*,4%,i,i
O=C1CC2(CCN(C(=O)C3CCCN3C(=O)Cc3ccc(F)cc3)CC2)Oc2ccccc2N1 (centres undefined),-19%,.,-22%,.
O=C(NC1CCCN(c2ccc3nnc(C4CC4)n3n2)C1)c1ccccc1F (centres undefined),?,.,-18%,.
Cc1ccccc1NC(=O)Cn1ccn2nc3c(c2c1=O)CCCCC3,-4%,-12%,-3%,?
COc1ccccc1-c1cccc(CN2CCC(N[S+](=O)([O-])c3cccc(C(F)(F)F)c3)CC2)c1,13µM*,.,?,.
COCCN1CCOc2nc(-c3cccc(OC(F)(F)F)c3)ncc2C1=O,?,-24%[70.6 µM],?,16µM*
Cc1ccc(C(=O)N2CCC(CCC(=O)NCCc3c[nH]c4ccccc34)CC2)cc1,?,-24%,?,32µM*
CSc1cccc(NC(=O)c2ccc3c(c2)N(C)C2CCCCN2C3=O)c1 (centres undefined),?,-7%,40µM*,?
COc1ccc(C(=O)N2CCn3c(nnc3C3CC3)C2)cc1,-3%[138 µM],0%[70.6 µM],i,i
SMILES,3T3 cytotox,NPR1 antag,HEK cytotox,Luciferase inh
COc1ncccc1-c1nc(-c2c(C)noc2C)cc2[nH]c(C)cc12,?,3%[70.6 µM],?,i
CCc1ccc(N2CC(c3noc(-c4ccccc4)n3)CC2=O)cc1 (centres undefined),?,1%,79µM*,i
CSc1ccc(-c2cccc(C(=O)NCCNC(=O)N(C)C)c2)cc1,?,.,25µM*,.
O=C(c1cccc(Cl)c1)N1CCC2(C1)NC(=O)N(Cc1ccc(Cl)cc1)C2=O (centres undefined),40µM*,?,?,i
COCCn1ccc2c(C3=CCOCC3)nc(-c3ccc4cn[nH]c4c3)cc21,?,-2%[70.6 µM],?,i
COc1ccc(-c2[nH]ncc2CN2CCCCCNC(=O)CC2c2ccccc2)cc1 (centres undefined),?,4%,?,i
CCOc1ccc(S(=O)(=O)N2CCN(C3(CC)CCN(C(=O)NC)C3)CC2)cc1 (centres undefined),?,2%,?,i
CN(Cc1cccn1C)C1CCCc2ccccc21 (centres undefined),-20%[138 µM],2%[70.6 µM],-16%[172 µM],i
O=C1CC2(CCN(Cc3cccc4ccccc34)CC2)Oc2ccccc21,?,-14%,35µM*,i

# Bioassay records (PubChem)
